Shown are actives, neighbours in structure and some others; about 12% of the full set was active somewhere.
BAZ2B inh: qHTS Assay for Inhibitors of BAZ2B; Bromodomain adjacent to zinc finger domain protein 2B (Homo sapiens), Q9UIF8; AlphaScreen BAZ2B-H3K14Ac peptide displacement; Potency, µM (highest dose often 114 µM), for inactives: top-dose activity change, negative = inhibition, hits mostly inhibitors; 360,000 tested, 4.4% active; note: potency is the fitted concentration of half-maximal effect; % is set by controls: 0 for no effect and ±100 for the full control effect; nearly all actives have a fitted effect of over 60% in size
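AlphaScreen displacement of biotin-H3(5-23)K14Ac peptide (50 nM final) from BAZ2B (50 nM final) in PBS pH 7.4, 0.01% Tween-20; complex preformed 30 min RT, then compounds (top 110 uM) 30 min RT, beads 20 min dark.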
JMJD2A Tudor: qHTS Assay for Inhibitors of JMJD2A-Tudor Domain; 390,000 tested, 4.4% active; AlphaScreen JMJD2A-Tudor / H3K4me3 peptide binding; Potency, µM (titrated, usually from 114 µM), for the others: top-dose activity change, negative = inhibition, hits mostly inhibitors; AID 504339, 2011; note: potency is the fitted concentration of half-maximal effect; % is set by controls: 0 for no effect and ±100 for the full control effect; nearly all actives have a fitted effect of over 50% in size
G9a block: qHTS Assay for Inhibitors of Histone Lysine Methyltransferase G9a | Histone-lysine N-methyltransferase EHMT2 (Homo sapiens), Q96KQ7 | G9a H3K9 monomethylation, AlphaScreen, 2 h | Potency, µM (titrated, usually from 102 µM), for inactives: at the highest dose activity, negative = inhibition, most hits filed as inhibitors | 350,000 tested, 8.8% active | AID 504332, 2011; note: potency is the fitted concentration of half-maximal effect; % is set by controls: 0 for no effect and ±100 for the full control effect; nearly all actives have a fitted effect of over 75% in size
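G9a (20 nM) preincubated 15 min RT with compounds, then 500 nM biotinylated H3K9 peptide and 20 uM SAM added; 2 h RT reaction. Monomethyl-H3K9 product detected by AlphaScreen with anti-H3K9me1 antibody, streptavidin donor and anti-rabbit IgG acceptor beads.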
HP1b binding inh: HTS for Inhibitors of HP1-beta Chromodomain Interactions with Methylated Histone Tails; AlphaScreen HP1-beta / biotin-H3K9me3 peptide binding; 390,000 tested, 0.56% active; Potency, µM (top dose mostly 114 µM), inactives show at the highest dose activity change, negative = inhibition, most hits filed as inhibitors; Chromobox protein homolog 1 (Homo sapiens), P83916; note: potency is the fitted concentration of half-maximal effect; nearly all actives have a fitted effect of over 70% in size
Target sequence (P83916 whole entry, looked up): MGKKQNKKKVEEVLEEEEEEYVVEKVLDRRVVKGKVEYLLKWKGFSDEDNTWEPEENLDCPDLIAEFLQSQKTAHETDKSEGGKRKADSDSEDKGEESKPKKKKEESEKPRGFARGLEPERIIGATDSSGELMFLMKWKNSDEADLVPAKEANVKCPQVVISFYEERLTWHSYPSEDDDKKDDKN
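Compound inhibition of the preformed complex between 50 nM HP1-beta and 50 nM biotinylated H3K9me3 peptide was read by AlphaScreen. Buffer was PBS pH 7.4 with 0.01% Tween-20. Incubations ran 30 min at room temperature, with 10 ug/mL donor/acceptor beads.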
PI5P4Ka inh: qHTS for Inhibitors of phosphatidylinositol 5-phosphate 4-kinase (PI5P4K) | AID 652105, 2013 | 330,000 tested, 1.2% active | Phosphatidylinositol 5-phosphate 4-kinase type-2 alpha (Homo sapiens), P48426 | max response, % | PI5P4Kalpha enzyme, ADP-Glo luminescence, 60 min; hits give low values; active = max response of -50% or lower; inconclusive = between -30% and -50%; inactive = -30% or higher; note: value at the top dose of about 77 µM; % is set by controls: 0 for no effect and ±100 for the full control effect
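Single end-point luminescence (ADP-Glo) quantified ADP from PI5P4Kalpha turnover; ATP 5 microM final, 1 h at RT, 0.1% CHAPS and 0.28 mM EGTA in HEPES pH 7.4.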
PLK1 PBD inh: qHTS for Inhibitors of PLK1-PDB (polo-like kinase 1 - polo-box domain): Primary Screen; Plk1 PBD binding of FITC phosphopeptide, fluorescence polarization; Potency, µM, without a hit: max response, negative = inhibition, hits mostly inhibitors; 360,000 tested, 2.8% active; note: potency is the fitted concentration of half-maximal effect; series mostly up to about 57 µM; % is set by controls: 0 for no effect and ±100 for the full control effect; nearly all actives have a fitted effect of over 65% in size
Target sequence (P53350 whole entry, looked up, the tested form may be a part): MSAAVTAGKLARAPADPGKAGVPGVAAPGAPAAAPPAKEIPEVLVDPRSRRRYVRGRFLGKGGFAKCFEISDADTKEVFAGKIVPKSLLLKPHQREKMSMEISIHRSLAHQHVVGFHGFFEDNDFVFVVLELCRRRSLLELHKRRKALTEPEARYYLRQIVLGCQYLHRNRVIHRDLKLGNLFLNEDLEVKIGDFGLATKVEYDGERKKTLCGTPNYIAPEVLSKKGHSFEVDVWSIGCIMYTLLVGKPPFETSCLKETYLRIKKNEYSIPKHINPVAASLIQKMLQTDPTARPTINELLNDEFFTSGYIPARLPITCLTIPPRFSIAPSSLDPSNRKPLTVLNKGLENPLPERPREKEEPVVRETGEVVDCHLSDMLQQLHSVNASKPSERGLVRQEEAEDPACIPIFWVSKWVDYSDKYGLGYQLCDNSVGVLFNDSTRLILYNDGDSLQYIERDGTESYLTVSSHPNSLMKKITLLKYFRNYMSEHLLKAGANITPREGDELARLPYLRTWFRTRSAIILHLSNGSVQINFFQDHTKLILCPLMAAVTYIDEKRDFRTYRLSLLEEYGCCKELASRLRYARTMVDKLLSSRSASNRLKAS
* = called active by the depositor; u = inconclusive; x = not tested or not shown; [ ] = remark or other dose. Unless noted, calls come from the whole dose curve; as a rule, active = well fitted curve in the direction sought with a large enough effect; inconclusive = small, poorly fitted or top-dose-only effect, or another doubt; inactive = no such curve, though single readings can be large; an effect the other way counts as inactive or inconclusive.

SMILES | BAZ2B inh | JMJD2A Tudor | G9a block | HP1b binding inh | PI5P4Ka inh | PLK1 PBD inh
CN(C)c1ncc2nc(-c3ccc(F)cc3)c(=O)n(C)c2n1 | x | x | -5.8%[0.501 µM] | x | x | x
COc1ccc(-c2sc(Nc3ccccc3)n[n+]2-c2ccccc2)cc1Br | 50.1µM* | 79.4µM* | -47.8%[12.7 µM] | 2.1% | -4.7 | u
CCN1CCN(Cc2ccc(NC(=O)c3ccc(C)c(NC(=O)c4c[nH]c5cc(C(F)(F)F)ccc5c4=O)c3)cc2C(F)(F)F)CC1 | u | -22.5% | u | 5.1% | -67.0* | 4.2%
CCOC(=O)CNC(=O)CSc1nc(-c2cccc(C)c2)ns1 | -0.2% | -0.8% | 11.2µM* | -21.3% | -12.5 | 10.6µM*
Cc1ccc(N2C(=O)CC(c3ccccc3F)C3=C2COC3=O)cc1Cl (stereo not given) | -20.3% | -7.8% | 17.4%[59 µM] | 55.9% | x | x
N#C/C(=C\c1ccc(-c2ccccc2C(=O)O)o1)c1nc2ccccc2[nH]1 | 79.4µM* | 20µM* | 39.8µM* | 5.0% | -69.5* | u
N#C/C(=C\C=C\c1ccccc1)C(=O)NCc1cccnc1 | -12.8% | u | -6.6% | -17.1% | -7.7 | 23.8µM*
CCc1cc(-c2[nH]ncc2-c2ccc([N+](=O)[O-])cc2)c(O)cc1OC | 39.8µM* | 50.1µM* | 50.1µM* | u | 0.0 | -1.5%
CCOC(=O)C1=C([Si](C)(C)C)c2ccccc2N(S(=O)(=O)C(F)(F)F)C1C(=O)OCC (stereo not given) | x | x | -3.9%[59 µM] | x | x | x
COC(=O)C1CCN(C(=O)C2CCC(=O)N(CCCc3ccccc3)C2)CC1 (stereo not given) | -10.1% | -19.3% | 10.7% | 29.4% | -6.2 | -11.9%
O=C(Nc1ccc(Nc2ccccc2)cc1)C(Cl)Cl | u | u | u | 5.3%[57 µM] | 0.0 | -8.7%
Cc1ccc(S(=O)(=O)N2CCN(C(=O)COC(=O)CCCOc3ccccc3)CC2)c(C)c1 | -1.5% | -4.5% | -13.7%[12.7 µM] | 29.5% | 8.3 | 4.1%
CCOC(=O)c1c(NC(=O)c2ccc(C)cc2)sc2c1CCCCC2 | 17.5% | 36.6% | 1.5%[59 µM] | 75.5% | x | x
O=C(NCc1n[nH]c(=S)n1-c1cccc(Cl)c1)c1ccc(S(=O)(=O)N2CCCCC2)cc1 | 16.5% | -30.7% | 3.16µM* | 21.1% | -0.3 | -8.3%
CCN1CCCc2cc(CN(CCN3CCOCC3)C(=S)Nc3ccccc3C)ccc21 | -35.4% | -19.9%[11.4 µM] | 2.8%[59 µM] | 31.1% | 1.1 | -4.2%
Nc1nc(C(=O)N2CCOCC2)nn1C(=O)c1ccc(Cl)cc1 | -18.1% | 2.8% | 35.5µM* | 70.3% | 5.8 | u
CC1=NN(C(N)=S)C(=O)C1N=Nc1cccc(C(=O)O)c1 (stereo not given) | -22.1% | 3.98µM* | 0.708µM* | 11.6% | -21.3 | u
Cc1ccc(NS(=O)(=O)c2cc(-c3cnc(C4CC4)o3)ccc2C)cc1Cl | -34.0% | u | -1.7%[59 µM] | 16.7% | x | x
COc1ccc(C(=O)/C=C2\NCC3c4ccccc4CCN3C2=O)cc1 (stereo not given) | 10.1%[57.1 µM] | -13.4%[57.1 µM] | -5.1%[12.7 µM] | -20.8% | -7.7 | 9.47µM*
COc1ccccc1N=C(C)C1=C(O)CC(c2ccccc2)CC1=O (stereo not given) | u | u | 50.1µM* | 18.0% | -1.5 | -2.5%
O=[N+]([O-])c1ccc2nc(NS(=O)(=O)c3ccc(F)cc3)sc2c1 | -10.9% | -20.0% | 79.4µM* | 16.0% | u | u
COc1cccc(OC)c1C(=O)Nc1ccc(N2CCCC2)cc1 | u | u | 12.6µM* | -13.0% | -1.6 | -24.2%
CCS(=O)(=O)N1CCC2(CC1)OC(=O)C(C)=C2C(=O)NCc1ccccc1C | 6.2% | -11.4% | 8.5%[59 µM] | 13.2% | x | x
Cc1ccc(C(C)CCN2CCC(n3nccc3NC(=O)c3ccccc3)CC2)o1 (stereo not given) | -25.3% | -20.7% | 28.2µM* | -18.7% | -2.5 | 1.0%
COc1cc(N=Nc2ccccc2C(=O)O)ccc1O | -33.7% | -7.2% | 50.1µM* | 13.5% | -12.7 | -1.4%
SMILES | BAZ2B inh | JMJD2A Tudor | G9a block | HP1b binding inh | PI5P4Ka inh | PLK1 PBD inh
C#CCOCCOCCOCCNc1nc(N2CCN(C(=O)C(Cc3ccc(O)cc3)n3cc(C(N)CC(C)C)nn3)CC2)nc(N2CCN(C(=O)C(Cc3cc4ccccc4[nH]3)n3cc(C(N)Cc4ccc(O)cc4)nn3)CC2)n1 (stereo not given) | 35.5µM* | x | -0.7%[12.7 µM] | x | x | x
O=C(NCc1ccc2[nH]c3c(c2c1)CCCC3)c1ccc(S(=O)(=O)N2CCCC2)cc1 | -36.5% | -27.1% | 44.7µM* | 6.7% | -4.0 | -4.0%
O=C(CNS(=O)(=O)c1ccc(C(=O)N2CCCCC2)cc1)N1CCCCC1 | -18.1% | 56.2µM* | -41.6%[12.7 µM] | -6.6% | -8.4 | 29.9µM*
CC(=O)Oc1cc(O)c2c(=O)c(OC(C)=O)c(-c3ccc(OC(C)=O)c(OC(C)=O)c3)oc2c1 | x | u | x | 0.8% | -97.9* | -16.8%
CCCCCn1c(=O)[nH]c2cc(C(=O)Nc3ccc(F)c(F)c3)ccc2c1=O | 2.8% | -0.7% | 5.4%[59 µM] | 34.5% | x | x
CCc1ccccc1NC(=O)Nc1cccs1 | 2.5% | -13.1% | 50.1µM* | 42.6% | -1.1 | 1.5%
O=S(=O)(NC(=S)c1ccccc1)c1ccccc1 | x | -35.0% | x | -6.2% | -9.7 | u
N#Cc1ccc(CSc2nnc(-c3ccccc3)n2Cc2ccco2)cc1 | -35.3% | -21.6% | x | -2.5% | x | -20.6%
COc1cccc(C(=O)c2cn(CC(=O)Nc3ccc4c(c3)OCCO4)c3nc(C)ccc3c2=O)c1 | 3.8% | -8.1% | 8.9%[59 µM] | 23.7% | x | x
COc1cc(CSc2nnnn2-c2ccc(C)cc2)cc(OC)c1OC | 10.2% | 9.9% | -1.7%[59 µM] | 32.5% | x | -6.0%
Cc1ccc(NC(=O)CSc2nc(-c3ccc(C(C)(C)C)cc3)nc3cc(=O)[nH]n23)cc1C | -3.5% | -1.3% | 17.7%[59 µM] | 25.1% | x | x
CC(C)=CCc1c(O)cc2c(=O)c3ccc(O)cc3oc2c1O | x | u | x | 0.3% | u | 1.5%
CN(C)c1ccc(/C=c2\sc3n(c2=O)CCCN=3)cc1 | -34.3% | -22.6%[11.4 µM] | 3.16µM* | 15.9% | 4.3 | 8.5%
Clc1ccccc1-c1nc(NC2CCNCC2)c2ccccc2n1 | x | x | 2.6%[0.501 µM] | x | x | x
O=C(NCCN1CCN(c2ccccc2)CC1)C1CCN(S(=O)(=O)c2cccc3nsnc23)CC1 | -14.5% | -5.1% | 19.5%[59 µM] | 28.0% | 0.5 | 4.2%
O=c1c2c3c(sc2nnn1Cc1ccc(Br)cc1)CCCC3 | 22.5% | 15.5% | 63.6%[59 µM] | 45.6% | x | x
N#Cc1ccccc1NC(=O)CSc1cn[nH]n1 | 18.7% | -5.5% | u | 23.6% | 2.6 | -6.9%
CCc1nnc(NC(=O)c2nc(S(=O)(=O)Cc3ccccc3)ncc2Cl)s1 | u | 7.94µM* | 28.2µM* | 17.8%[57 µM] | u | -16.5%
NC(=O)CN(C/C=C/c1ccccc1)C/C=C/c1ccccc1 | u | 20µM* | x | u | 2.1 | -13.0%
